Each structure is given as a SMILES string. Inconclusive results are not listed. Entries that show only a call come without a potency. A number with no mark means an inactive call. Activity calls are given as the source filed them. Calls come from the whole dose curve.

The test deals with D(2) dopamine receptor (Homo sapiens) (UniProt P14416). The experiment in a line: Dopamine D2 receptor (DRD2) small molecule agonists, cell-based qHTS assay (AID 1963594). Note: nearly all actives have a fitted effect of over 35% in size. Particulars: HEK293-DRD2 cAMP HTRF, agonist mode, 30 min; series mostly up to 92.4 µM. The source says: National Center for Advancing Translational Sciences [NCATS]
Sequence of D(2) dopamine receptor (Homo sapiens) (P14416 whole entry, looked up): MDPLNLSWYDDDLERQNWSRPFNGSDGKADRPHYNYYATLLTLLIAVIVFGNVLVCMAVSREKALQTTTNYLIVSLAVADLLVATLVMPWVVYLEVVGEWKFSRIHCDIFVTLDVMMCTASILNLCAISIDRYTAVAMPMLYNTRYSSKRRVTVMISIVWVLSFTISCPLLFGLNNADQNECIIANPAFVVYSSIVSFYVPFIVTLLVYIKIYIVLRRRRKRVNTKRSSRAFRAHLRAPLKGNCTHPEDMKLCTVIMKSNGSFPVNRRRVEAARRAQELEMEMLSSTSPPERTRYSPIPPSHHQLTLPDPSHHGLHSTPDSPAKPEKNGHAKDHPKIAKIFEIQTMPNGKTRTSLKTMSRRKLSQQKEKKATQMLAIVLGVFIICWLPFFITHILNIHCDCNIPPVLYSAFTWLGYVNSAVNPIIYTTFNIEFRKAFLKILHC
Division of Preclinical Innovation [DPI]
U.S. Environmental Protection Agency [EPA]
National Institutes of Environmental Health Sciences [NIEHS]
National Toxicology Program [NTP]
U.S. Food and Drug Administration [FDA]
DRD2 is the D2 subtype of the dopamine receptor, which is coupled to Gi subtype of G protein-coupled receptor. This G protein-coupled receptor inhibits adenylyl cyclase activity. The DRD2-HEK293 cell line stably expressing D2 dopamine receptor can be used for screening agonists and antagonists of interactions between D2 and its ligands. The Hek293-DRD2 cAMP assay is based on HTRF technology. It measures changes of cAMP accumulation in response to Gi coupled GPCR activation or inhibition.
Tox21 Assay Protocol Summary:
DRD2-Hek293 cells were dispensed at 600 cells/3uL/well in 1536-well white plates using a Multidrop Dispenser. After the assay plates were incubated at a 37 C/5% CO2 incubator for 24 h, 1 uL of Ro20-1724 at final concentration of 0.1 mM was transferred to the assay plate by a Flying Reagent Dispenser. Following Ro20-1724 addition, 23 nL of compound dissolved in DMSO, positive controls or DMSO only was added to the assay plates via Wako pintool station. The assay plates were incubated at room temperature for 10 min. Next, 1 uL of NKH477 at 200nM was added into the plates. After the assay plates were incubated at room temperature for an additional 30 min, 2.5 ul/well of cAMP-d2 and 2.5 ul/well of anti-cAMP-cryptate were added respectively into the assay plates using a Flying Reagent Dispenser. The plates were incubated at room temperature for 1 h. The fluorescence intensity in the plates was measured at 340 nm excitation and 665 & 620 nm emission by an Envision plate reader.
On to `CC(C)(C)C(=O)C(=O)O`, for which the Potency entry was “inactive”. On the same count and under the same terms, with `CCC1(C)NC(=O)NC1=O` (stereo not given) the entry was “inactive”; with `CCCCC(CC)COC(=O)CC#N` (stereo not given), “inactive”. For `BrC/C=C/CBr`, the activation was -0.205% [at 19 µM]. As to `CCC(CO)(CO)COCC(CC)(CO)CO`, the Potency entry was “inactive”. The same measure, in the same setting: for `CCCCCCCCCCOC(C)=O` the value was “inactive”; for `O=C(O)Cc1ccc2c(c1)C(=O)c1ccccc1CO2`, “inactive”; for `C=CC(C)(CCC=C(C)C)OC(=O)C(C)C` (stereo not given), “inactive”. As to `O=C(CCC1CCN(Cc2ccccc2)CC1)c1ccc2c(c1)NCCCC2`, the Potency entry was “inactive”. The same measure, in the same setting: for `CC(C)C[C@H](NC(=O)OCC1c2ccccc2-c2ccccc21)C(=O)O` the value was “inactive”. On the same count and under the same terms, for `NCCOCCOCCN` the value was “inactive”; for `CCOC(=O)OCC/C(SC(=O)OCC)=C(\C)N(C=O)Cc1cnc(C)nc1N`, “inactive”. On the same count and under the same terms, for `CCC=CC#N` the value was “inactive”.

As to `CCCCCCCCCCCC(=O)N(CC)CC`, the Potency entry was “inactive”. On to `O=C(Nc1cccc(C2=NCCN2)c1)Nc1cccc(C2=NCCN2)c1`, for which the activation is -15.4% [at 19 µM]. Take `CC(C)=CC(=O)C=C(C)C`: the Potency result is “inactive”. As to `Nc1c2c(nc3c1CCC3)CCCC2`, the Potency result was “inactive”.

On to `CCCCCCOc1ccc(N)cc1`, for which the Potency entry is “inactive”.

Turning to `Cc1nc2n(c(=O)c1CCN1CCC(c3noc4cc(F)ccc34)CC1)CCC[C@H]2O`, the activation was -27% [at 19 µM]. `Cc1cccc(C(C)(C)C)c1O`: the Potency entry was “inactive”. On the same count and under the same terms, for `CC(=O)Nc1ccc(C)c(Cl)c1` the value was “inactive”; for `O=C(O)c1cn(C2CC2)c2cc(Cl)c(F)cc2c1=O`, “inactive”; for `O=C(CCOCCOCCOCCOCCC(=O)Nc1c(I)cc(I)c(C(=O)O)c1I)Nc1c(I)cc(I)c(C(=O)O)c1I`, “inactive”.

On to `CC(=O)O[C@H]1C[C@@H]2CC[C@@H]3[C@H](CC[C@@]4(C)[C@H]3C[C@H]([N+]3(C)CCCCC3)[C@@H]4OC(C)=O)[C@@]2(C)C[C@@H]1N1CCCCC1`, for which the Potency result is “inactive”. Still for that read-out and setting: with `CCOC(=O)C(=O)c1csc(NC=O)n1` the entry was “inactive”.

Consider `O=C(O)/C=C/c1ccc(/C=C/C(=O)O)cc1`, for which the Potency entry was “inactive”. Same read-out and setting: for `NC12CC3CC(CC(C3)C1)C2` the value was “inactive”. In the case of `CCn1cc(C(=O)O)c(=O)c2cc(F)c(N3CCN(C)CC3)cc21`, the activation was 19.5% [at 19 µM].

Regarding `Oc1ccc(Nc2ccccc2)cc1`, the Potency entry is “inactive”. Still for that read-out and setting: with `Cc1cn[nH]c1` the entry was “inactive”; with `Nc1ccc(S(=O)(=O)NCc2ccccc2)cc1`, “inactive”. On the same count and under the same terms, for `CCOC(=O)N1CCC(Nc2ccc(Cl)cc2N)CC1` the value was “inactive”. Regarding `CCOC(CN1CCN(CC(C)C(=O)c2ccccc2)CC1)c1ccccc1` (stereo not given), the activation was -24.3% [at 19 µM]. Regarding `Oc1cccc2[nH]ccc12`, the Potency entry was “inactive”. The same measure, in the same setting: for `O=C(CCCl)NCCc1ccccc1` the value was “inactive”; for `SCCCCCCCCS`, “inactive”. The same measure, in the same setting: with `CSc1nc(NC2CC2)nc(NC(C)(C)C)n1` the entry was “inactive”; with `OC1CCC(C2CCCCC2)CC1` (stereo not given), “inactive”; with `CCn1c2ccccc2c2cc([N+](=O)[O-])ccc21`, “inactive”. Same read-out and setting: for `Clc1ccc2n[nH]nc2c1` the value was “inactive”.

The record behind these values is PubChem BioAssay (Tox21).
